Hits are enriched below; roughly 2.5% of the tested compounds scored in any of these assays.
AI-2 QS mod: Vibrio harveyi AI-2 quorum sensing modulators, primary screen, JMH597 strain, luminescence/OD600 ratio | Vibrio harveyi JMH597 AI-2 luminescence/OD600 ratio, 9 h; stronger effect = lower value; strain lacks LuxN and CqsS sensors; 0 = neutral-control median | activity change, % at 7.5 µM | 0.4% of 300,000 active; in the data active = activity change below about -75%, passing the limit was not always enough;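 also: luminescence divided by OD600 gain over 9 h not by final OD600 alone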
V-ATPase pH: regulators of yeast V-ATPase proton pumping, primary screen, pHLuorin cytosolic pH fluorescence; S. cerevisiae; response, % at 10 µM; 0.37% of 350,000 active; AID 504577, 2011; in the data active = response mostly above about 7.3%, no sharp cut-off; inactive = mostly below about 5.4%; also: actives read high
Efflux pump mplx: inhibitors of Candida efflux pumps in yeast, primary screen, S. cerevisiae, Nile Red, multiplex; S. cerevisiae Candida pump triplex; inhibition, % at 10 µM; 0.44% of 330,000 active; AID 485275, 2010;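 active = plate passing quality check with inhibition over a set limit, or well fluorescence over plate mean plus 4 SD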;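 also: Nile Red retained in pooled yeast measured as flow cytometry median fluorescence; 0% = buffer negative control and 100% = Enniatin B positive control; higher means more Nile Red kept so more efflux inhibition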
ATG4B inh: ATG4B protease inhibitors, primary screen, biochemical, fluorescence, uHTS; inhibition, % at 8.33 µM; Cysteine protease ATG4B (Homo sapiens), Q9Y4P1; 0.51% of 340,000 active; ATG4B cleavage of LC3-PLA2, NBD-HPC fluorescence, 1 h; AID 504462, 2011; in the data active = inhibition above about 40%
Target sequence (Q9Y4P1 whole entry, looked up): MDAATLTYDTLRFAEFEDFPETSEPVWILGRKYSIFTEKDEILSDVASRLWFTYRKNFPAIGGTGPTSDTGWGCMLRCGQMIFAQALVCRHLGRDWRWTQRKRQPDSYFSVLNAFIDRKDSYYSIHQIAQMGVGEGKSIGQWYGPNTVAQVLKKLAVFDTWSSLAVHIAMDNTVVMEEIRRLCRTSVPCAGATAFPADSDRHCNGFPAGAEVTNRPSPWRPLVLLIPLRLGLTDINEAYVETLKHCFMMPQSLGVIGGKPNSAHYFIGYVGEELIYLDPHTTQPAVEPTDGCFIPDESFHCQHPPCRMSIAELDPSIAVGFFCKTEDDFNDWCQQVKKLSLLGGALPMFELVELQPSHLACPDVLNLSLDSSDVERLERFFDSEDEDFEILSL
Mot1-301 SUMO: yeast Mot1-301 growth rescue at high temperature, primary screen, SUMOylation pathway inhibitor project, S. cerevisiae, ATP luminescence, 38.5C; S. cerevisiae Mot1-301 growth rescue; percent above DMSO median, 100 means doubled; AID 2716, 2010; 1% of 320,000 active; growth rescue, % at 18.8 µM;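 active = every valid replicate shows activation above 250% relative to neutral control wells; inactive = the rest, any valid replicate at or below 250%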;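 also: OY570 slx delta 5 strain wells were the positive control but not used for scaling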
Mot1 SUMO dose: growth restoration of Mot1-301 yeast on galactose, dose response, SUMO pathway inhibitor project, whole organism, S. cerevisiae, ATP luminescence, cherry-picked samples; shares compounds with Mot1-301 SUMO; S. cerevisiae Mot1-301 galactose growth, 24 h; -100 = growth of slx-deleted rescue strain; growth activity, percent, % at 42 µM; 2,300 tested, under 10 active; AID 493004, 2010;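 active = Signal drops as the depositor expects, and the fitted half-maximal dose is no more than ten times the top valid tested dose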;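 also: more negative values mean stronger growth rescue toward the control strain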
* marks the source's active call; other numbers are inactive results; . = not tested or not shown; + = active, no number.

SMILES | AI-2 QS mod | V-ATPase pH | Efflux pump mplx | ATG4B inh | Mot1-301 SUMO | Mot1 SUMO dose
CCOC(=O)c1ccc(NC(=O)CSc2nc(=O)n(CCN3CCOCC3)c3c2CCC3)cc1 | 10 | -1 | 0 | -5 | 11 | .
Cc1cccn2c(=O)c3cc(C(=O)NCc4cccnc4)c(=N)n(C(C)C)c3nc12 | 16 | -96 | 0 | -1 | 759* | 0
C=CCN(C(=O)Cn1nc(C)n2c(cc3cc(C)ccc32)c1=O)c1ccccc1 | -5 | 6 | 0 | -10 | 12 | .
CCOC(=O)C1(C)NC(c2ccc(OC)cc2OC)C2C(=O)N(c3cccc(OC)c3)C(=O)C21 (stereo not given) | 13 | -1 | 0 | -3 | -11 | .
O=C(CO/N=C/c1c(Cl)cccc1Cl)NNC(=O)c1cccc(Cl)c1 | 5 | -4 | 0 | 24 | 13 | .
Cc1ccc(C(=O)N/C(=C\c2cccs2)C(=O)NCCc2c[nH]c3ccccc23)cc1 | 27 | -4 | 0 | -5 | 494* | 0
O=C(Cc1ccccc1)Nc1ccccc1N1CCCC1 | 25 | 4 | 0 | 13 | 7 | .
COc1cc(-c2nnc(SCC#CCO)o2)cc(OC)c1OC | 3 | -2 | 0 | -8 | 967* | 1
CCc1nccn1S(=O)(=O)c1cc(OC)ccc1OC | . | -4 | 0 | 3 | 499* | 1
COc1ccccc1C(=O)NC(=Nc1nc2ccccc2o1)NC(=O)c1ccccc1OC | 17 | 2 | 0 | -4 | -14 | .
NS(=O)(=O)c1cccc(C(=O)NC2CCSc3ccccc32)c1 (stereo not given) | 31 | 2 | 0 | 13 | 4 | .
COCCNC(=O)NC(=O)CSc1nc(C)c(C)c(C)n1 | 17 | -1 | 0 | -4 | 494* | 1
S=C(NC1CCCC1)N1CCN(C/C=C/c2ccccc2)CC1 | 22 | 1 | 0 | -3 | -11 | .
CCn1c(SC(=O)NC2CCCCC2)nnc1-c1cccs1 | 39 | -4 | 0 | 13 | 525* | 0
COc1cccc(-c2sc3ccccc3c2-c2ccc(OCCN3CCCC3)cc2)c1 | . | 4 | 1 | 4 | 59 | .
C[C@@H]1CN([C@@H](C)CO)C(=O)c2cc(Br)cnc2O[C@@H]1CN(C)S(=O)(=O)c1ccc(F)cc1 | . | 0 | . | . | . | .
COc1ccc(/C=C/C(=O)OCC(=O)NC2CCCC2)cc1OC | . | 0 | 0 | -3 | 7 | .
Cc1cccc(C)c1NC(=O)CN1CCN(CC(=O)NCC2(N3CCCCC3)CCCCC2)CC1 | . | 0 | 0 | -59 | -5 | .
NC1=NC(=Nc2cccc(S(N)(=O)=O)c2)c2ccccc21 | 24 | -2 | 0 | -8 | 276 | .
CCC1CCCCN1C(=O)CSc1nnc(CNC(=O)c2c(F)cccc2Cl)o1 (stereo not given) | 12 | 0 | 0 | -5 | -4 | .
COc1ccc(NS(=O)(=O)c2cccc(C(=O)NCCCn3ccnc3)c2)cc1 | 30 | -4 | 0 | -1 | 452* | 0
Cn1c(SCC(=O)Nc2ccc(N3CCOCC3)c(Cl)c2)nnc1-c1ccccc1 | 23 | . | 0 | 8 | 692* | 0
O=C(N/N=C/C(Br)=C/c1ccccc1)c1cccnc1 | -3 | 0 | 0 | -5 | 500* | -2
CCN(CC)c1ccc(C=C2C(=O)OC(c3ccccc3)OC2=O)cc1 (stereo not given) | 13 | 1 | 0 | 3 | + | 0
Cc1ccc(NC(=O)CCS(=O)(=O)c2ccc3nc(C)sc3c2)cc1 | 12 | 2 | 0 | -2 | 524* | 0
SMILES | AI-2 QS mod | V-ATPase pH | Efflux pump mplx | ATG4B inh | Mot1-301 SUMO | Mot1 SUMO dose
CCCCn1c(/N=C/c2ccc3c(c2)OCO3)nc2ccccc21 | -3 | 2 | 0 | 14 | 577* | -1
COc1ccc(CNC(=O)C(=O)NCC2OCCN2S(=O)(=O)c2ccc(F)cc2)cc1 (stereo not given) | 16 | 1 | 0 | 10 | 8 | .
CC1=C(C#N)S(=O)(=O)C(C#N)C(c2ccccc2)C1 (stereo not given) | 12 | -2 | 0 | 2 | 502* | -1
C/C(CCc1oc2c(Br)cc(Br)cc2c1-c1ccc(C)o1)=N\O | 8 | -1 | 0 | 12 | 31 | .
CCN(CC)S(=O)(=O)c1cccc(C(=O)NC(C)C(c2cccs2)N2CCCC2)c1 (stereo not given) | 15 | 7 | 0 | -6 | 85 | .
COc1cccc(NC(=O)CN(C)C(=O)C2CC(=O)N(CCc3ccc(OC)c(OC)c3)C2)c1 (stereo not given) | . | -2 | . | -12 | . | .
O=c1cc(Nc2cccc(Br)c2)[nH]c(=O)[nH]1 | 14 | 1 | 0 | -2 | -8 | .
CC(=O)n1cc(Nc2ccc([N+](=O)[O-])cc2)c2ccccc21 | 14 | 2 | 0 | 5 | . | .
CCOc1ccccc1OCC(=O)Nc1cccc(S(=O)(=O)NC2=NCCCCC2)c1 | . | -2 | 0 | 2 | -15 | .
CCCC(=O)Nc1sc(Cc2ccccc2)c(C)c1C(N)=O | 0 | 1 | 0 | -14 | -4 | .
CC(=O)c1c(N)[nH]c(-c2ccccc2)nc1=S | 21 | -1 | 0 | -6 | 886* | 0
O=C(CNC(=O)N1CC(=O)Nc2ccccc21)NCCc1cccc(F)c1 | 13 | -6 | 0 | -1 | 117 | .
CC(=O)OCC(OC(C)=O)C(OC(C)=O)C(OC(C)=O)C(=O)Nc1ccccc1 (stereo not given) | 0 | 8 | 0 | 2 | 386* | 0
CC12CCC(=O)N1C(C(=O)NNC(=O)COc1cccc(C(F)(F)F)c1)CS2 (stereo not given) | 20 | 5 | 0 | -7 | 742 | .
O=C(C1CCCN(S(=O)(=O)c2cnc[nH]2)C1)N1CCN(c2ccc(Cl)cc2)CC1 (stereo not given) | 29 | 0 | 0 | 2 | 532* | -1
COc1ccc(C2=NN(C(=O)c3ccccc3)C(c3ccc(OC)c(OC)c3)C2)c(OC(C)=O)c1 (stereo not given) | 22 | 1 | 0 | . | -4 | .
CCOc1ccccc1NC(=O)c1ccc2c(c1)C(=O)N(CC(C)C)C2=O | 2 | 0 | 0 | -4 | 551* | 1
CCOc1ccc(-c2nc3n(c(=O)c2C#N)CCS3)cc1 | 22 | 3 | 0 | -12 | 439* | 0
Cc1cc(C(=O)CCC(=O)NCC2COc3ccccc3O2)c(C)s1 (stereo not given) | 6 | -4 | 0 | -18 | 15 | .
CC1CC(C)(C)N(C(=O)CN2C(=O)CCC2=O)c2ccccc21 (stereo not given) | 0 | -2 | 0 | 5 | 371* | 0
